# Assay results: PubChem BioAssay (NCI)
# About 83,000 compounds went through this panel and 20% of them were active in at least one assay; those are over-represented in the sample as a whole.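 The endpoint reported here, percent growth, reads 100 for growth as untreated, 0 for no net growth and -100 for all cells dead.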 Values without a mark were called inactive. Calls of active or inactive are those of the source. The calls were made as follows: active = growth percent below 10; inactive = the rest.
# Experiments:
# Assay in all cases: NCI-60 one-dose screen, 48 h (100 = growth as untreated, 0 = no growth, -100 = all killed)
# Conditions in all cases: 10 µM unless noted
# T-47D breast = test system: T-47D breast
# BT-549 breast = test system: BT-549 breast
# MDA-MB-435 melanoma = test system: MDA-MB-435 melanoma
# SW-620 colon = test system: SW-620 colon
# MCF7 breast = test system: MCF7 breast
# HCT-116 colon = test system: HCT-116 colon
# HCC-2998 colon = test system: HCC-2998 colon
# KM12 colon = test system: KM12 colon
SMILES,growth (T-47D breast),growth (BT-549 breast),growth (MDA-MB-435 melanoma),growth (SW-620 colon),growth (MCF7 breast),growth (HCT-116 colon),growth (HCC-2998 colon),growth (KM12 colon)
Cc1c2c(cn1Cc1ccccc1)CCc1cn(C)nc1-2,87.9%,74.4%,104%,109%,85.2%,74.3%,97.6%,99.9%
O[C@H]1CO[C@H]2[C@@H]1OC[C@@H]2Oc1ccc(Nc2ccnc(Nc3ccc(O[C@H]4CO[C@H]5[C@@H]4OC[C@@H]5O)c(Cl)c3)n2)cc1Cl,2.36% (active),22.1%,22.7%,19.5%,14.6%,9.14% (active),17.1%,6.62% (active)
COc1ccc(/C(C)=C(\c2ccc(Cl)cc2)c2ccc(OCCN(C)C)cc2)cc1F,77.3%,87.7%,51.5%,54.8%,31.8%,43.6%,25.4%,34.2%
Nc1ccn(C2OC(F)(CO)C(O)C2F)c(=O)n1 (configuration not stated),55.3%,44.4%,52.9%,52.1%,21.7%,35.3%,48.3%,59.2%
CNC1(C#N)CCN(Cc2ccccc2)CC1,5.3% (active),203%,95.4%,105%,102%,106%,106%,103%
Cl.[Pt].[c-]1ccccc1-c1ccccn1.c1ccc(P(c2ccccc2)C([PH+](c2ccccc2)c2ccccc2)[PH+](c2ccccc2)c2ccccc2)cc1,27.8%,27%,4.42% (active),13.6%,3.15% (active),7.37% (active),24.9%,5.04% (active)
CCOC(=O)c1ccc(NC(=O)CCCN(CC)CC)cc1,92.6%,83.1%,108%,110%,96%,87.3%,102%,104%
Cc1ccc(NSc2ccccc2[N+](=O)[O-])cc1,27.3%,34.1%,-26.2% (active),26.9%,30.4%,20.3%,31.4%,20.3%
O=C1/C(=C/c2ccccc2[N+](=O)[O-])COc2ccc(O)c(O)c21,12.4%,21.3%,-62.2% (active),-38.7% (active),6.98% (active),-15.4% (active),-46.5% (active),-3.65% (active)
Cc1cnc(Nc2ccc(N3CCN(C)CC3)cc2)nc1Nc1ccc(Cl)c(NS(=O)(=O)C(C)(C)C)c1,39.8%,-5.14% (active),31.6%,1.76% (active),5.84% (active),8.83% (active),-48.1% (active),8.8% (active)
[2H]c1nc(Nc2ncc(F)c(-c3cc(F)c4nc(C)n(C(C)C)c4c3)n2)c([2H])c([2H])c1CN1CCN(C([2H])([2H])C([2H])([2H])[2H])CC1,54.6%,51.3%,51.7%,43.5%,30.3%,26.1%,82.4%,40.5%
COc1cc2ccccc2cc1C(=O)NC(=S)Nc1ccc(-c2nc3ccccc3[nH]2)cc1,76.9%,45.6%,80.2%,80.5%,59%,82%,96.3%,68.2%
COC(=O)CCCNC(=O)C(=O)c1c(O)c(O)c(C(C)C)c2cc(C)c(-c3c(C)cc4c(C(C)C)c(O)c(O)c(C(=O)C(=O)NCCCC(=O)OC)c4c3O)c(O)c12,4.43% (active),8.07% (active),13%,19.2%,10.9%,-30.9% (active),29.5%,8.55% (active)
CCCN1CCN(c2ccc3nc(-c4ccc5nc(-c6cc(OC)c(OC)c(OC)c6)[nH]c5c4)[nH]c3c2)CC1,65.9%,83.2%,55.1%,75.7%,23.8%,55.1%,94.2%,77%
CN(C)c1ccc(/C=C/c2c(F)cccc2F)cc1,58.3%,94.7%,101%,104%,49.7%,91.8%,95.1%,91.7%
O=C(NCOC(O)C(Cl)(Cl)Cl)NCOC(O)C(Cl)(Cl)Cl (configuration not stated),89.5%,101%,107%,108%,89.6%,99.9%,118%,109%
Nc1nc(I)c2ncn(C3OC(CO)C(O)C3O)c2n1 (configuration not stated),94.9%,69.7%,91.6%,114%,96.6%,110%,103%,115%
COc1cc(/C=C/C(=O)c2cccc(-n3cc(-c4ccccc4)[nH]c3=O)c2)cc(OC)c1OC,-6.56% (active),-13.1% (active),-3.32% (active),-29% (active),-93.8% (active),-90.3% (active),-81.4% (active),-53.6% (active)
COc1ccc(/C(C)=C(\c2ccc(Cl)cc2)c2ccc(OCCN3CCCCC3)cc2)cc1F,47.4%,60.7%,37%,22.1%,15%,19.7%,25.2%,18.7%
CC(=O)Nc1ccc(-c2cc3c(NCc4ccc(F)cc4)ncnc3s2)cc1,74%,71.7%,93%,97.7%,75.7%,80.7%,90.1%,99.3%
C(=C\c1nc2ccccc2[nH]1)/c1nc2ccccc2[nH]1,78.2%,118%,104%,108%,74.4%,104%,88.4%,98.1%
O=C(NC1CCOCC1)c1ccc2c(c1)CN(c1ncc(Cc3cccc(-n4cccn4)c3)s1)CC2,38.9%,31.1%,76.3%,107%,56.9%,47.6%,77%,84.9%
COc1ccc(/C(C)=C(\c2ccc(Cl)cc2)c2ccc(OCCN3CCCC3)cc2)cc1F,50.7%,66.3%,31.6%,13.3%,9.96% (active),14.3%,18.6%,7.85% (active)
Cc1c(Cl)cccc1NS(=O)(=O)c1ccccc1,109%,105%,101%,106%,107%,104%,109%,116%
O=c1oc2ccc(Cl)cc2cc1-c1cs/c(=N/N=C\c2ccc(Cl)cc2)n1/N=C/c1ccc(Cl)cc1,87.5%,109%,103%,104%,95.7%,91.9%,103%,107%
COc1ccc(-c2nnc(-c3ccc4c(c3)nc(-c3ccccc3)n4C3CCCCC3)o2)cc1,4.1% (active),30.9%,59.6%,71.3%,33.2%,34.7%,81.5%,39.9%
COc1cc(/C=C/c2nc(Nc3ccc(S(=O)(=O)Nc4cc(C)on4)cc3)c3ccccc3n2)ccc1O,58.4%,107%,-44.1% (active),39.1%,30.7%,54.6%,81.9%,31.8%
CCCNCC(=O)Nc1ccc(C(=O)OC(C)(C)CC)cc1,103%,77.4%,113%,105%,103%,84.1%,99.9%,104%
NS(=O)(=O)Oc1ccc(NC(=O)C23CC4CC(CC(C4)C2)C3)cc1Cl,75.4%,99.3%,99.5%,106%,97.3%,107%,103%,95.8%
